Test results from the supplement of paper PMC11417369.
In all, about 25,000 sequences were measured (“ln(normalized median fluorescence intensity)”: median about 6.7, highest 2% from about 10 on). The list comes from a sample in which the highest values are over-represented; it also holds similar and randomly drawn sequences.

What follows are sequences tested on PfHDP1 homeodomain (GST-tagged) (assay: gcPBM binding intensity (ln(normalized median fluorescence intensity)); higher = stronger DNA binding).
How it was run: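 The highest Masliner-normalised natural-log median intensity across replicate spots of either probe orientation is reported as binding intensity. GST-tagged P. falciparum DNA-binding domains expressed in E. coli were applied for 1 h to an Agilent 4 × 180k array of primer-extended double-stranded 36-bp intergenic genomic probes plus negative controls, and bound protein was detected with Alexa488 anti-GST antibody and scanned at 488 nm.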
For “TCTAATTATCACATTGCACACACATTTCCTTTTACA [CACACA_site9140]”, the “gcPBM binding intensity (ln)” value was 9.66.
For “GAAATGTGATAATATACACACACGCATATATATATA [CACACA_site4332]”, the “gcPBM binding intensity (ln)” value was 8.82.
With “AAATAAATAATTTAATGTACATATATAATATATATA [XGTACX_site1831]” the “gcPBM binding intensity (ln)” value was 6.81.
“TATTTTATAATAGGCACACATATAAAAATATATATA [CACACA_site4127]” was tested, and the “gcPBM binding intensity (ln)” value was 6.57.
“GCTAAAAGTATATGCACACACATATAGATGCACATA [CACACA_site6868]” was tested, and the “gcPBM binding intensity (ln)” value was 10.7.
“ATATAAATATATTGCACACACAATTATTATTATTAT [CACACA_site7147]” was tested, and the “gcPBM binding intensity (ln)” value was 10.7.
With “ATAAAAAAATTAAATACATGCACATATACACATACA [TGCATGCA_site129]” the “gcPBM binding intensity (ln)” value was 8.6.
With “CATACATACCTATATACACACATATAAAATAATATA [CACACA_site7290]” the “gcPBM binding intensity (ln)” value was 6.97.
“GATTAATTTAAAAAATGTACATTTTATTGTATAACC [XGTACX_site5539]” was tested, and the “gcPBM binding intensity (ln)” value was 6.55.
In the case of “AAATATTACATTTGTTAAATAATATGTTATACATAA [XGTACX_negctrl_site484]”, the “gcPBM binding intensity (ln)” value is reported as 5.89.
For “GGAACTTATTTTTATACACACATATGTGCATATTAT [CACACA_site629]”, the “gcPBM binding intensity (ln)” value was 10.8.
With “TTTGTTATATTTAATACACACATATTATAAACACAT [CACACA_site7703]” the “gcPBM binding intensity (ln)” value was 6.88.
With “AAATATAATATATGCACACATACATACATATATATA [CACACA_site104]” the “gcPBM binding intensity (ln)” value was 10.3.
For “CATTTGCCCAGGCACACACACATAAAAAGAAAAATA [CACACA_site356]”, the “gcPBM binding intensity (ln)” value was 6.34.
“ATTTCTACTAAAAATACACACGATGATACAACGAAG [CACACA_site1755]” was tested, and the “gcPBM binding intensity (ln)” value was 6.85.
“TGTTTGTAATTATGTATGCACTTTTTTGTATGTGTG [GTGCAC_site9668]” was tested, and the “gcPBM binding intensity (ln)” value was 7.52.
For “TATTATTTAATCAAATGTACATAGAAAATGTATGTA [XGTACX_site4433]”, the “gcPBM binding intensity (ln)” value was 6.21.
“TCAAGTATTAAAATGGGTACATAAATATGTGTATAT [XGTACX_site5884]” was tested, and the “gcPBM binding intensity (ln)” value was 6.63.
“TGCATAATTAAAAATGGTACACTGTATTTATAATAT [XGTACX_site1575]” was tested, and the “gcPBM binding intensity (ln)” value was 6.38.
“AACTTAAAAAATAAATGTACATAAATATAAACATAT [XGTACX_site2987]” was tested, and the “gcPBM binding intensity (ln)” value was 6.59.
With “AGAAAAAAAATGTATACACACAAATATAAAGAAGGA [CACACA_site3806]” the “gcPBM binding intensity (ln)” value was 7.09.
“AATATTAACAATCGCACACATATTATTTTTCCAAAA [CACACA_site4982]” was tested, and the “gcPBM binding intensity (ln)” value was 7.13.
In the case of “AATGCTATCATTAATGCACACATTTAAACTTAATAT [CACACA_site5878]”, the “gcPBM binding intensity (ln)” value is reported as 10.6.
For “TATTATTTACCTTGCTAGTTCGTTCCAAATTTTATG [XGTACX_negctrl_site197]”, the “gcPBM binding intensity (ln)” value was 7.19.
“CCTCTTAATATGTGCACACTAAATTATAACATAATT [CACACA_site3259]” was tested, and the “gcPBM binding intensity (ln)” value was 11.3.
“AATGTGCACACGCGTACACACAAAAAAAGAAAAAAA [CACACA_site7031]” was tested, and the “gcPBM binding intensity (ln)” value was 10.2.
In the case of TTTTGTTATTTTTGTATGCACTACATATTATTATAT, the “gcPBM binding intensity (ln)” value is reported as 8.89.
For “GTCAAATTTTTGTGCACACATATATAGTTATTATTA [CACACA_site2241]”, the “gcPBM binding intensity (ln)” value was 11.7.
For “ATTTTACATATTTGCACACATATATTTAAATACATA [CACACA_site4627]”, the “gcPBM binding intensity (ln)” value was 10.8.
For “TTATAAAAAATTTTAGTGCATATATGATTTATATAT [GTGCAC_site9831]”, the “gcPBM binding intensity (ln)” value was 9.44.
“TTGCAAATATATGGTTGTACTCAAAAAAAAAAAAAA [XGTACX_site6975]” was tested, and the “gcPBM binding intensity (ln)” value was 6.47.
For “TTTTTATGGACTATGGTGCATTATATATAAATGAAA [GTGCAC_site9557]”, the “gcPBM binding intensity (ln)” value was 10.3.
With “ATATATTTTTAGCACAGTACAATATAATTAAATATA [XGTACX_site6779]” the “gcPBM binding intensity (ln)” value was 7.02.
With “AAAATTAAAATATATACACACATATATATATTAAAT [CACACA_site4419]” the “gcPBM binding intensity (ln)” value was 6.25.
In the case of AATAAATTAAAACAGGTGCACTATATTACACACGCT, the “gcPBM binding intensity (ln)” value is reported as 9.7.
For “ACAGAATACATATACACACATACAAAAAAGTGCATA [CACACA_site987]”, the “gcPBM binding intensity (ln)” value was 7.81.
In the case of “GAAAAGCATAGATGCACACATATATATATATATATA [CACACA_site2169]”, the “gcPBM binding intensity (ln)” value is reported as 9.77.
In the case of “AATATAAATAAACACACACACATATATATATATATT [CACACA_site2906]”, the “gcPBM binding intensity (ln)” value is reported as 6.78.
In the case of “TTAATTATTATATAAGTGCAATAATAAAAAGTTGTA [GTGCAC_site9552]”, the “gcPBM binding intensity (ln)” value is reported as 9.36.
With “TTTATTAAAATATTCTCACACACCAAAATATGTATG [CACACA_site932]” the “gcPBM binding intensity (ln)” value was 6.42.
“AATGTCCTTATTTGCACACACACATATAAGAAATTT [CACACA_site3186]” was tested, and the “gcPBM binding intensity (ln)” value was 10.6.
For “GTACATAATTATTATGCACACATATTTTTATGTATT [CACACA_site8132]”, the “gcPBM binding intensity (ln)” value was 10.5.
With “ACAACAAAAATAAGCACACACAAATATACATACATA [CACACA_site7664]” the “gcPBM binding intensity (ln)” value was 6.55.
For “TATGTGCACCCATGTACATGCGGACATATGTTATAT [TGCATGCA_site383]”, the “gcPBM binding intensity (ln)” value was 10.6.
For ATTTTAAAAAGGATAGTGCAAATGTTAAAATAGGAC, the “gcPBM binding intensity (ln)” value was 9.91.
For “AAATATTATAATAATTGTACTATATATACAGTTATT [XGTACX_site1963]”, the “gcPBM binding intensity (ln)” value was 6.39.
In the case of “ATATTACCCATATATGCACACATTGTAGTTATTTAT [CACACA_site2636]”, the “gcPBM binding intensity (ln)” value is reported as 9.18.
With TATATGTATGTTTGTGTGCACACATAAATATTATAT the “gcPBM binding intensity (ln)” value was 10.5.
In the case of “AATATAACTTTTTGCACACTTAATTTTTTTTTTTAA [CACACA_site3365]”, the “gcPBM binding intensity (ln)” value is reported as 10.6.
In the case of “CCACAAGTATATAGTAGTACAATTTTTTTCTCTTTA [XGTACX_site4403]”, the “gcPBM binding intensity (ln)” value is reported as 6.12.
For “AAAATAAGTAATTACTAATATATAAATTAATAATTA [CACACA_negctrl_site1602]”, the “gcPBM binding intensity (ln)” value was 5.84.
For “ATTAAATGTATGACTTGTACATAAAATAAAAAAAAA [XGTACX_site6555]”, the “gcPBM binding intensity (ln)” value was 6.56.
With “ATATATAATTTTTACACACGCAATAAATATATATAT [CACACA_site4283]” the “gcPBM binding intensity (ln)” value was 7.7.
With “GTTGCACAATGTTACACACACAATATATATCGTTAA [CACACA_site1275]” the “gcPBM binding intensity (ln)” value was 9.41.
“CTATATTATTTTTCTTGTACGTAGGAAATATAGCTA [XGTACX_site6176]” was tested, and the “gcPBM binding intensity (ln)” value was 6.45.
In the case of “AATATAAAATAATGCACACATAAACAAAAAATCAAA [CACACA_site1371]”, the “gcPBM binding intensity (ln)” value is reported as 10.4.
In the case of “AAAGAATACAAAATTGCACACATATTGTGAAAATGT [CACACA_site9327]”, the “gcPBM binding intensity (ln)” value is reported as 9.59.
